Assay [1] has as its target Cytochrome P450 2C19 (Homo sapiens) (UniProt P33261). As to the kind of experiment: qHTS Assay for Inhibitors and Substrates of Cytochrome P450 2C19 (AID 899). Also: potency is read from the fitted curve at half-maximal effect; nearly all actives have a fitted effect of over 60% in size. In outline:
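5nM enzyme + 10uM Luciferin-H EGE (=KM), 50mM KPO4; cpd pin-transferred, 10 min 37C; NADPH regen, 60 min 37C; stopped w/ luciferin detection reagent, 20 min; luminescence. Normalized to 57uM ketoconazole (AC100).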

Assay [2] in a line: Confirmation and Secondary Assay for Modulators of Hemoglobin Beta Chain Splicing at IVS2 654 locus (AID 910).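 Also: HeLa cells stably carrying EGFP split by mutant beta-globin IVS2-654 intron; per-well total GFP intensity by laser scanning cytometry after 2-day treatment.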 In a few lines: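 Readout: per-well total peak green fluorescence (488 nm ex, 500–520 nm em) from objects 5–250 µm, reflecting correct splicing of an EGFP-654 reporter. Compounds were applied for 2 days at 37 °C to overnight-plated HeLa EGFP-654 cells; controls were DMSO and 500 nM IVS2-654 PNA.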

The nature of assay [3]: Confirmation and Secondary Assay for Modulators of Hemoglobin Beta Chain Splicing at IVS2 705 locus (AID 930).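 Also: HeLa cells stably expressing the EGFP-705 splicing reporter; GFP fluorescence per well restored by corrected splicing of the IVS2-705 intron in EGFP; series mostly up to about 46 µM.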 In a few lines: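 Splice-correction reporter: EGFP cDNA split by beta-globin intron 2 bearing the 705 mutation, stably in HeLa. Compound incubation 2 days, 37C; fluorescent objects 5-250 µm summed per well.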
The target in assay [4] is Muscarinic acetylcholine receptor M1 (Rattus norvegicus) (UniProt P08482). Briefly: qHTS Assay for Antagonists of Acetylcholine Muscarinic M1 Receptor: Measurement of IP-One Response (AID 944). Also: potency is read from the fitted curve at half-maximal effect; nearly all actives have a fitted effect of over 75% in size. In outline: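 CHO cells stably expressing rat M1, pretreated 10 min with compound, then stimulated 30 min with carbachol at EC80 (200 nM) in LiCl-containing buffer pH 7.4; IP1 accumulation read by HTRF competition (665/620 nm).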
Chain of Muscarinic acetylcholine receptor M1 (Rattus norvegicus) (P08482 whole entry, looked up): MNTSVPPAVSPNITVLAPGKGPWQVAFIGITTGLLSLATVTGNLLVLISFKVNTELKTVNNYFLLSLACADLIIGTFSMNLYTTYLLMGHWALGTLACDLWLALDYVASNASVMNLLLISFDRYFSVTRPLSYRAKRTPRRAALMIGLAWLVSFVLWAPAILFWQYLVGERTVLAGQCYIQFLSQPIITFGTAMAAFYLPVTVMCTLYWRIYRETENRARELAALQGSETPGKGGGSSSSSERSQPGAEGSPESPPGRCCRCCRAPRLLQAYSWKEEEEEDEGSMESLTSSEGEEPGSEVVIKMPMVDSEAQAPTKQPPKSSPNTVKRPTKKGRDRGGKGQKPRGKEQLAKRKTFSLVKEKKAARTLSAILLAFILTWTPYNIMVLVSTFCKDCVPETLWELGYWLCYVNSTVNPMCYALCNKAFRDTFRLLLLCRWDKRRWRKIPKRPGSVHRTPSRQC

A short description of assay [5]: qHTS Assay for Identification of Small Molecule Antagonists for NFkB Signaling Pathway (AID 895; active = well fitted inhibition curve with a large enough effect in the signal ratio, with a control signal flat, not every such curve was filed as active; the % refers to the signal ratio; also: potency is read from the fitted curve at half-maximal effect). In a few lines: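 Beta-lactamase reporter read-out (460 and 530 nm emission ratio, 405 nm excitation, 2 hrs substrate loading RT) after 5 hr stimulation with 10 pM TNF alpha in compound-treated NFkB-bla ME-180 cells in low-serum medium.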
The target in assay [6] is Muscarinic acetylcholine receptor M1 (Rattus norvegicus) (UniProt P08482). Briefly: qHTS Assay for Antagonists of Acetylcholine Muscarinic M1 Receptor: Kinetic Measurement of Intracellular Calcium Response (AID 943). Also: potency is read from the fitted curve at half-maximal effect; nearly all actives have a fitted effect of over 75% in size. In a few lines: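 CHO cells expressing rat M1 receptor, Fluo-4 loaded, preincubated 10 min with compound, then stimulated with EC80 carbachol (100 nM final). Kinetic calcium fluorescence over 4 min; response taken as peak over basal signal.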

The nature of assay [7]: qHTS Assay for Identification of Small Molecule Antagonists for Thrombopoietin (TPO) Signaling Pathway (AID 918). Also: potency is read from the fitted curve at half-maximal effect; nearly all actives have a fitted effect of over 60% in size. The note with it: TPO-dependent cell signaling reporter, antagonist mode. In outline: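 Murine Ba/F3 cells expressing human TPO receptor and a Glycoprotein IIb promoter-luciferase reporter, IL-3-starved overnight, treated with compound plus TPO at EC50 (26 pM final). After 24 h at 37 C, luminescence read to detect inhibitors.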

Assay [8] deals with Pyruvate kinase (Leishmania mexicana) (UniProt Q27686). Briefly: qHTS Validation Assay for Inhibitors of Leishmania Mexicana Pyruvate Kinase (AID 945). In outline: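 The enzyme is a highly purified E451W mutant of LmPYK used at 0.2 nM. It converts 0.5 mM PEP and 0.1 mM ADP over 1 h at room temperature; product ATP is quantified by luciferase luminescence relative to DMSO controls.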
Chain of Pyruvate kinase (Leishmania mexicana) (Q27686 2-499 E452W): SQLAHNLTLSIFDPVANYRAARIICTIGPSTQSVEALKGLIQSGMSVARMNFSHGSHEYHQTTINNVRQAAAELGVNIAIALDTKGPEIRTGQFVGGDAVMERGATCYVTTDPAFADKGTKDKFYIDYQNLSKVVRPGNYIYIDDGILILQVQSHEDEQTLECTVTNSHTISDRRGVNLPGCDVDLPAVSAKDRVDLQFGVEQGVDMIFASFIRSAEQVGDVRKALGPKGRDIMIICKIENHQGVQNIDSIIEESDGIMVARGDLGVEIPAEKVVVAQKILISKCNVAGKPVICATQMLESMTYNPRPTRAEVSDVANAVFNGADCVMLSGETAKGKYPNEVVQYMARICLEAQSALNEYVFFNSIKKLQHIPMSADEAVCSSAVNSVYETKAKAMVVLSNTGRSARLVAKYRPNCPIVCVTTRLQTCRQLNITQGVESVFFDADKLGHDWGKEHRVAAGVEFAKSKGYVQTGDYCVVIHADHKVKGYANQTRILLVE

The target in assay [9] is Alpha-galactosidase (Coffea arabica) (UniProt Q42656). As to the kind of experiment: Counterscreen for Glucocerebrosidase Inhibitors: qHTS Assay for Coffee Bean alpha-Galactosidase at pH 4.5 (AID 957). Also: series mostly up to about 77 µM. In a few lines: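 Coffee bean enzyme (2 nM) with 80 uM 4-methylumbelliferyl alpha-D-galactopyranoside in 50 mM citric acid, 0.005% Tween-20, pH 4.5, 20 min at room temperature; compounds 0.7 nM–77 uM. Stopped at pH 10, fluorescence 365/440 nm; AC50 from Hill fits.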
Chain of Alpha-galactosidase (Coffea arabica) (Q42656 whole entry, looked up): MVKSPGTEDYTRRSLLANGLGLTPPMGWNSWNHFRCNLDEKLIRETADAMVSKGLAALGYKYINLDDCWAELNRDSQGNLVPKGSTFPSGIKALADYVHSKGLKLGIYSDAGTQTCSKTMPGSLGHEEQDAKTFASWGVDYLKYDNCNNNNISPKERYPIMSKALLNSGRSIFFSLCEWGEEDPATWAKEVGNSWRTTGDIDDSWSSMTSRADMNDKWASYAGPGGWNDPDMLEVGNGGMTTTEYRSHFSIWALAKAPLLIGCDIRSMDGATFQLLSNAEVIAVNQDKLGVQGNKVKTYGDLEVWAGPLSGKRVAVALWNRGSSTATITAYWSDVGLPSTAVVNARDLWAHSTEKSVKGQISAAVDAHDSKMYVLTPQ

Assay [10] shares this target. Briefly: Counterscreen for Glucocerebrosidase Inhibitors: qHTS Assay for Coffee Bean alpha-Galactosidase at pH 5.9 (AID 998). In a few lines: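 Compounds were titrated from 0.7 nM to 77 uM against green coffee bean alpha-galactosidase (2 nM) using 80 uM fluorogenic 4-methylumbelliferyl substrate. After 20 min at room temperature, reactions were stopped at pH 10 and read by fluorescence.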

This note sets out measurements from PubChem BioAssay (NCATS).

Values without a mark were called inactive. Records with an inconclusive call do not appear. Where a call stands in place of a potency, no number is given. Active and inactive are the calls of the source. Unless noted, calls follow the shape of the dose curve; as a rule, active = well fitted curve in the direction sought with a large enough effect; inconclusive = small, poorly fitted or top-dose-only effect, or another doubt; inactive = no such curve, though single readings can be large; an effect the other way counts as inactive or inconclusive.

Chain of Cytochrome P450 2C19 (Homo sapiens) (P33261 whole entry, looked up): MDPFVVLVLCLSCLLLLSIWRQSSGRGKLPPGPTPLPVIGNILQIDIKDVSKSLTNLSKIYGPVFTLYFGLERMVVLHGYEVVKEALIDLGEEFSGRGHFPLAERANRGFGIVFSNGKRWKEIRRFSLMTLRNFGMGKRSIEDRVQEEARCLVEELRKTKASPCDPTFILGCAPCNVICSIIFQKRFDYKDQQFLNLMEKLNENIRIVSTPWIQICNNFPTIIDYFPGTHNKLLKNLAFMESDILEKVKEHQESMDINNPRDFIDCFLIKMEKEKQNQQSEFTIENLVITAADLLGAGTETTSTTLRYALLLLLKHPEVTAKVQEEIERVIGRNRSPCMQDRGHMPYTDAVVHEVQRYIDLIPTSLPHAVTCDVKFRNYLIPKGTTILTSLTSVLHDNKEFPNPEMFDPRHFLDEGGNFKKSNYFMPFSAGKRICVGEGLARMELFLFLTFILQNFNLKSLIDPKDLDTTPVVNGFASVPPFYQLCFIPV

On to `CC(=O)[C@@H]1CC[C@@H]2[C@@H]3CCC4=CC(=O)CC[C@@]4(C)[C@H]3CC[C@]21C`, for which the Potency in assay [1] was 7.94 µM (active).

With `COC(=O)[C@]1(C)CC[C@@]2(C)CC[C@@]3(C)C4=CCc5c(cc(O)c(O)c5C)[C@]4(C)CC[C@@]3(C)C2C1` (stereo partly drawn), the Potency result in assay [2] is “inactive”. Besides, the compound was called inactive in assay [3].

In the case of `COc1cc2ccc(=O)oc2c2ccoc12`, in assay [2], the Potency result is “inactive”. Besides, in [3], the call was inactive.

Regarding `Clc1ccc(C(c2ccc(Cl)cc2)n2cc[n+](C[C@@H](OCc3ccc(Cl)cc3Cl)c3ccc(Cl)cc3Cl)c2)cc1`, the Potency in assay [4] is 14.1 µM (active).

With `CN1[C@@H](CC(=O)c2ccccc2)CCC[C@@H]1C[C@@H](O)c1ccccc1`, the values for the Potency in assay [5] and in [6] were 12.6 µM [stimulated with 10 pM TNF alpha] (active) and 5.62 µM (active), respectively.

`CC1=C(O)C(=O)C=C2C1=CC=C1[C@]2(C)CC[C@@]2(C)C3C[C@](C)(C(=O)O)CC[C@@]3(C)CC[C@@]12C` (stereo partly drawn): the Potency result in assay [2] is “inactive”. The compound was classed as inactive in assay [3].

`C=C(C)C1Cc2c(ccc3c2OC2COc4cc(OC)c(OC)cc4C2C3=O)O1` (stereo not drawn): the Potency result in [2] is “inactive”. Further, the call in [3] was inactive.

For `CC[C@@H]1CN2CCc3cc(OC)c(OC)cc3[C@H]2C[C@@H]1C[C@@H]1NCCc2cc(OC)c(OC)cc21`, the Potency in [7] was 0.0631 µM (active).

For the compound `COc1ccc2c(c1)CCC1C2CC[C@]2(C)[C@H](NCCCCCCN3C(=O)C=CC3=O)CC[C@@H]12` (stereo partly drawn), in assay [7], the Potency was 2 µM (active).

On to `CC(=O)O[C@@H]1[C@H]([N+]2(C)CCCCC2)C[C@@H]2[C@@H]3CC[C@@H]4C[C@@H](OC(C)=O)[C@H]([N+]5(C)CCCCC5)C[C@@]4(C)[C@H]3CC[C@]21C`, for which the Potency was 8.91 µM (active) in assay [6] and 14.1 µM (active) in assay [4].

Turning to `CC(C)[C@@H]1NC(=O)[C@H](CCCCN)NC(=O)[C@H](Cc2c[nH]c3ccccc23)NC(=O)[C@H](Cc2ccc(O)cc2)NC(=O)[C@H](C)N(C)C(=O)[C@H](Cc2ccccc2)NC1=O`, the Potency result in assay [8] is “inactive”.

`N=C1Sc2ccccc2C2=NCCCN12`: the result in assay [9] and in assay [10] was inactive.

Take `CC(C)(C)c1onc(OCP(=O)(O)O)c1C[C@@H](N)C(=O)O`: the compound was classed as inactive in assay [9] and in [10].

Regarding `CNC(=O)[C@@H]1O[C@@H](n2cnc3c(NCc4ccc(N)cc4)ncnc32)[C@@H](O)[C@H]1O`, the compound was called inactive in [9] and in assay [10].

Take `CC(C)(C)NC[C@H](O)c1ccc(O)c(CO)c1`: the compound was called inactive in assay [9] and in assay [10].

As for `O=C(NC[C@H]1CCCCN1)c1cc(OCC(F)(F)F)ccc1OCC(F)(F)F`, the result in [9] and in [10] was inactive.

Regarding `COC(=O)C1=C(C)NC(C)=C([N+](=O)[O-])[C@H]1c1ccccc1C(F)(F)F`, the call in assay [9] and in assay [10] was inactive.

For the compound `COc1cc2nc(N3CCN(C(=O)[C@H]4COc5ccccc5O4)CC3)nc(N)c2cc1OC`, the result in [9] and in assay [10] was inactive.

As for `CN(C)C(=O)/N=N\C(=O)N(C)C`, the call in assay [9] and in [10] was inactive.

Regarding `COc1cc2c(cc1O)CC[C@@H]1[C@@H]2CC[C@@]2(C)[C@H](O)CC[C@H]12`, the compound was classed as inactive in assay [9] and in [10].

`CCCN[C@@H](C)C(=O)Nc1ccccc1C`: the result in [9] and in assay [10] was inactive.

With `CCN(CC)CCC[C@H](C)Nc1c2ccc(Cl)cc2nc2ccc(OC)cc12`, the result in [9] was inactive.

With `CC[C@H](C)[C@@H]1O[C@]2(CC[C@@H]1C)C[C@H]1C[C@H](CC=C(C)[C@@H](O[C@H]3C[C@H](OC)[C@H](O[C@H]4C[C@H](OC)[C@H](O)[C@H](C)O4)[C@H](C)O3)[C@@H](C)C=CC=C3CO[C@@H]4[C@@H](O)C(C)=C[C@H](C(=O)O1)[C@@]34O)O2`, the compound was called inactive in [9] and in assay [10].

For the compound `CCCN(CCc1ccccc1)[C@H]1CCc2c(O)cccc2C1`, the outcome in [9] and in [10] was inactive.

For the compound `N[C@H](C(=O)N[C@@H]1C(=O)N2C(C(=O)O)=C(Cl)CS[C@@H]12)c1ccccc1`, the result in assay [9] and in assay [10] was inactive.

`Cc1c(C)c2c(c(C)c1O)CC[C@@](C)(CN1CCN(c3cc(N4CCCC4)nc(N4CCCC4)n3)CC1)O2`: the call in [9] was inactive.

`O=C(O)[C@@H]1CCCN[C@H]1C(=O)O`: in assay [9], the compound was called inactive.

Consider `CSc1ccc2c(c1)[C@H](N1CCN(C)CC1)Cc1ccccc1S2`, for which the compound was called inactive in [9] and in assay [10].

In the case of `CC[C@]1(O)C[C@H]2CN(CCc3c([nH]c4ccccc34)[C@](C(=O)OC)(c3cc4c(cc3OC)N(C=O)[C@H]3[C@@](O)(C(=O)OC)[C@H](OC(C)=O)[C@@]5(CC)C=CCN6CC[C@]43[C@H]65)C2)C1`, the compound was classed as inactive in assay [9] and in assay [10].

Turning to `C[C@@H](CN(C)C)CN1c2ccccc2CCc2ccccc21`, the result in assay [9] and in assay [10] was inactive.

For the compound `C[C@@]12C(=O)OC(=O)[C@@]1(C)[C@H]1CC[C@@H]2O1`, the result in assay [9] and in [10] was inactive.

Regarding `CN=C(NC#N)Nc1ccc(C2=NNC(=O)C[C@@H]2C)cc1`, the call in assay [9] and in assay [10] was inactive.

In the case of `Cc1ccccc1CNc1ncnc2c1ncn2[C@@H]1O[C@@H](CO)[C@H](O)[C@@H]1O`, the call in assay [9] and in assay [10] was inactive.
